TRHR agonist – agonists of human TRH receptor | activation, % at 2 µM | P34981 | AID 493084 | TRHR cells, calcium flux fluo-8, FDSS agonist mode | 0.18% of 360,000 active; in the data active = activation above about 30%
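In this calcium-flux screen, cells bearing human TRHR are dye-loaded with fluo-8, baselined for 10 cycles, then exposed to library compounds; positive kinetic calcium responses during the agonist phase mark hits, with TRH as control.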
TRPML1 ag – agonists of human TRPML1 channel; Q9GZU1; TRPML1-expressing cells, Ca2+ dye fluorescence, FDSS; activation, % (no concentration beside the values); 0.12% of 410,000 active; AID 624414; in the data active = activation above about 50%; inconclusive = mostly about 30% to 49%
Target sequence (Q9GZU1 whole entry, looked up): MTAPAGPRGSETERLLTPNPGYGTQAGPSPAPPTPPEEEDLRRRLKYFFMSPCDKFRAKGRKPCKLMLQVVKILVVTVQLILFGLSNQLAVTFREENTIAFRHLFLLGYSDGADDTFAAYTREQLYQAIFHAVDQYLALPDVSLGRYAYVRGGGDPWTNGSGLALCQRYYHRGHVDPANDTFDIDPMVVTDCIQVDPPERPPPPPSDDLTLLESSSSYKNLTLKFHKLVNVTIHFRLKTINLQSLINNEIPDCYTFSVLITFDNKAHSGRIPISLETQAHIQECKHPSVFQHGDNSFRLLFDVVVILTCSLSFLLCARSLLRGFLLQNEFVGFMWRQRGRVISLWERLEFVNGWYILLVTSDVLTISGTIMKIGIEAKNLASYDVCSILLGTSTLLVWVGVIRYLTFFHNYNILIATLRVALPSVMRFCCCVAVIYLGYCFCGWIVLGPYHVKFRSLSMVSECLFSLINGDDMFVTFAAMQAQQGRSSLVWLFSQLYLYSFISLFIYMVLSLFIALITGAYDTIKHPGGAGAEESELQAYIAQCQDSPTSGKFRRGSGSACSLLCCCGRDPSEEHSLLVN
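Calcium fluorescence on an FDSS kinetic reader gave the read-out. Tet-induced TRPML1-DL cells were plated overnight, dye-loaded (Ca8 with quencher, 45-90 min, room temperature, dark), then read 110 s after compound addition, and again 110 s after 4uM final 54-4 (EC80).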
TRPV1 potentiator – human TRPV1 potentiation; TRPV1-expressing cells, Fluo-8 calcium influx, capsaicin EC20 potentiation; potentiation, % at 8.33 µM; 0.02% of 320,000 active; in the data active = potentiation above about 80%; inconclusive = between about 30% and that limit
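Cells expressing TRPV1 were dye-loaded with Fluo-8 and read kinetically: 10 s baseline, 3 min after compound (agonist portion), then 2 min after EC20 capsaicin (allosteric enhancer portion). Calcium-bound dye fluorescence at 480/520 nm.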
TRPV1 agonist – activates the human vanilloid receptor TRPV1 | 0.19% of 320,000 active | TRPV1-expressing cells, Fluo-8 calcium influx, agonist mode | Q8NER1 | activation, % at 8.33 µM; in the data active = activation above about 80%; inconclusive = between about 30% and that limit
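TRPV1-expressing cells were cultured overnight at 35.5C and loaded with Fluo-8 calcium dye for 40 to 90 min at room temperature. After a 10 s baseline, compound was added and calcium influx was read kinetically for 3 min (ex 480/em 520 nm).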
TRHR PAM – allosteric enhancers of human TRH receptor | P34981 | TRHR cells, fluo-8 calcium fluorescence, EC20 TRH enhancement | enhancement, % at 2 µM | 0.66% of 360,000 active | AID 493056; in the data active = enhancement above about 30%
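TRHR-expressing cells loaded with fluo-8 calcium dye were read kinetically (ex 480/em 530) during compound addition, then stimulated with an EC20 of TRH (10 nM final). Enhancement of the Gq-mediated intracellular calcium response was scored.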
TRPML1 blocker – blocks the human TRPML1 channel | Q9GZU1 | TRPML1-inducible cells, Ca2+ dye fluorescence, FDSS; hits give low values; inhibition of EC80 agonist-evoked calcium signal | activity change, negative = inhibition, % (test concentration not listed) | 0.02% of 390,000 active | AID 624415; in the data active = activity change below about -50%; inconclusive = between about -30% and that limit;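 note: stimulus is agonist 54-4 at its EC80 concentration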
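TRPML1-DL cells, Tet-induced overnight (~16 h, 37 °C) at 1,500 cells/well, were loaded with Ca8 no-wash dye plus quencher for 45-90 min at room temperature. Compounds were pinned during FDSS kinetic reading; agonist 54-4 at EC80 (4 uM final) then added.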
Of the large screens only hits and unclear results are named; the others gave an inactive call. Rows were chosen to be rich in hits. Some 0.99% of all compounds tested hit in one or more screens of this group.

Cc1ccc(Nc2cc(C)nc(NCc3ccccc3)n2)cc1	TRHR PAM 32
COc1ccc2nc(NC(=O)c3ccc(-n4nc(C)cc4C)cc3)sc2c1	TRPML1 ag 68
CN(C)/[N+]([O-])=N\Oc1cc(OC(=O)c2ccc(N)cc2)c([N+](=O)[O-])cc1[N+](=O)[O-]	none (no result: TRHR agonist, TRPV1 potentiator, TRPV1 agonist, TRHR PAM)
COC(=O)c1cc(Br)c(=O)n(CC(C)C)c1	TRHR PAM 31
CCN(CC(=O)NCc1ccc(F)cc1)C(=O)c1ccc(C)o1	TRHR PAM 32
COc1ccc(C)cc1N(CC(=O)NCCSCc1ccco1)S(=O)(=O)c1ccc(C)cc1	TRHR PAM 33
Cc1ccc(OC(=O)c2cccc(C(=O)Oc3ccc(C)cc3)n2)cc1	none
Cc1cc(/C=C2\C=Cc3ccccc32)cc(C)c1[N+](=O)[O-]	none (no result: TRHR agonist, TRPV1 potentiator, TRPV1 agonist, TRHR PAM, TRPML1 blocker)
CCC(C)[C@@H](C(=O)N1CCNCC1)n1cc(CCCN=C(N)N)nn1 (stereo not given in full)	none
COc1cccc(NC(=O)/C(C#N)=C/c2ccc(-c3ccc(C)cc3)o2)c1	TRHR agonist 34, TRPML1 ag inconclusive (no result: TRPV1 potentiator, TRPV1 agonist)
N#Cc1c2c(c(Cl)n3c1nc1ccccc13)CCCC2	none (no result: TRHR agonist, TRPV1 potentiator, TRPV1 agonist, TRHR PAM, TRPML1 blocker)
O=[S+]([O-])(c1c(F)cccc1F)N1CCN([S+](=O)([O-])c2csc3ccccc23)CC1	none (no result: TRPML1 ag, TRPV1 potentiator, TRPV1 agonist, TRPML1 blocker)
N#C/C(=C/c1cc[nH]c1)C(N)=S	TRHR PAM 33
COCCCOc1ccnc(CS(=O)c2nc3ccccc3[nH]2)c1C (stereo not given)	none
Brc1cccc[n+]1CCCCCC[n+]1ccccc1Br	none (no result: TRHR agonist, TRPV1 potentiator, TRPV1 agonist, TRHR PAM, TRPML1 blocker)
COc1ccc2c3c(cccc13)C(=O)CC2	TRHR agonist 122, TRPV1 agonist inconclusive
CC(=O)Nc1ccc2nc(CN3CCN(Cc4ccc(F)cc4)C(CCO)C3)ccc2c1 (stereo not given)	TRHR PAM 35.6
CCC1SC(CC)C(=O)N(CC(=O)NCc2ccc(F)cc2)C1=O (stereo not given)	none
COc1ccc(CN(Cc2ccccc2)C(=O)c2cccc(C#N)c2)cc1COc1ccc(NC(C)=O)cc1	none (no result: TRHR agonist, TRPV1 potentiator, TRPV1 agonist, TRHR PAM, TRPML1 blocker)
COc1cc2cc(C)c3nnc(SCC(=O)Nc4cc(C)on4)n3c2cc1OC	TRPV1 potentiator 108
CCCC(=O)Nc1cccc(Oc2ccc3c(c2)C(=O)NC3=O)c1	TRHR PAM 34.6
Cc1ccc(OCCCCn2c(CCNC(=O)C3CCCCC3)nc3ccccc32)cc1	none (no result: TRHR agonist, TRPV1 potentiator, TRPV1 agonist, TRHR PAM, TRPML1 blocker)
CC1CC(C)CN(CCCNC(=O)c2csc3c2CCCC3)C1 (stereo not given)	TRHR PAM 36
N#C/C(=C/c1ccc(N2CCCCC2)o1)C(=O)Nc1ccc2ccccc2c1	TRHR agonist 106, TRPML1 ag 51, TRPV1 agonist inconclusive
N#Cc1nc(Nc2ccc(Br)cc2)nc(NC2CCCC2)n1	none (no result: TRPML1 ag, TRPV1 potentiator, TRPV1 agonist, TRPML1 blocker)
Cc1cc(NC(=O)CSc2nnc(-c3cccc(Cl)c3)o2)no1	none
CCOC(=O)CC1C(=O)NCCN1C(=O)c1ccc(C)cc1 (stereo not given)	none
Cc1ccc(OCC(=O)N2CCc3ccccc32)c([N+](=O)[O-])n1	TRPML1 blocker inconclusive
Cc1cccc(C(=O)Nc2nnc(-c3ccc(C(C)(C)C)cc3)s2)c1	none
COc1cccc(Oc2ccc(S(=O)(=O)N3CCCC3)cc2[N+](=O)[O-])c1	TRHR PAM 32
CC(C)(C)n1nnnc1C(c1ccccc1)N1CCN(c2ccc(F)cc2)CC1 (stereo not given)	none (no result: TRHR agonist, TRPV1 potentiator, TRPV1 agonist, TRHR PAM, TRPML1 blocker)
Cc1c(C(=O)Nc2cc(F)cc(F)c2)cnn1-c1ccccc1	TRHR PAM 37.2
Cn1c2ccsc2c2ncn(Cc3ccc(F)cc3)c(=O)c21	TRHR PAM 36 (no result: TRPML1 ag, TRPV1 potentiator, TRPV1 agonist, TRPML1 blocker)
Cc1ccc(NC(=O)COC(=O)c2ccccc2OCC(=O)Nc2ccc(Br)cc2)c(C)c1	none (no result: TRHR agonist, TRPV1 potentiator, TRPV1 agonist, TRHR PAM, TRPML1 blocker)
COc1cc(Cn2ncc3c4sc(C)cc4n(C)c3c2=O)cc(OC)c1	none (no result: TRPML1 ag, TRPV1 potentiator, TRPV1 agonist, TRPML1 blocker)
CS(=O)(=O)c1ccc(C(=O)Nc2ccc(N3CCCCC3)cc2)c(Cl)c1	TRPV1 agonist 83
CCOc1ccc(NC(=O)NC(C)c2c(-n3cccc3)sc3c2CCN(CC)C3)cc1 (stereo not given)	TRHR PAM 31 (no result: TRPV1 potentiator, TRPV1 agonist)
Cc1ccccc1C(=O)Nc1nnc(S(=O)(=O)N(C)Cc2ccccc2)s1	none (no result: TRPV1 potentiator, TRPV1 agonist)
O=C(Nc1ccc2c(c1)OCCO2)c1cc2ccccc2o1	TRPV1 agonist 81

High-throughput results (PubChem BioAssay)
